Reference: ChEMBL document CHEMBL2218924, “A broad activity screen in support of a chemogenomic map for kinase signalling research and drug discovery” (Biochem J, 2013)

Biological target: CDK9/cyclin T1 (Homo sapiens) (UniProt O60563+P50750)
Conditions: at 10 µM

Going from `CCCC(=O)Oc1ccc2[nH]c(C(=O)c3cc4ccccc4[nH]3)cc2c1` to `O=C(c1cc2cc(O)ccc2[nH]1)c1cc2cc(O)ccc2[nH]1`, the residual activity falls from 88% to 4%.

Compared with `Cn1sc(=O)n(Cc2ccccc2)c1=O`, `O=C1NC(=O)c2c1c1c3ccccc3[nH]c1n1cncc21` is lower in residual activity: 79% for the first, 59% for the second.

Compared with `O=C1NC(=O)C(c2cn(CCCn3ccnc3)c3ccccc23)=C1Nc1ccccc1`, `COc1ccc2c(c1)c(C1=C(c3c[nH]c4ccccc34)C(=O)NC1=O)cn2CCCN(C)C` is higher in residual activity: 3% for the first, 4% for the second.

Going from `Nc1n[nH]c2nc3ccccc3nc12` to `Nc1ncnc2c1cnn2-c1ccccc1`, the residual activity rises from 36% to 73%.

Going from `COc1cc2nccc(Oc3ccc(NC(=S)NC(=O)c4ccccc4C)cc3)c2cc1OC` to `O=S(=O)(NCCNC/C=C/c1ccc(Br)cc1)c1cccc2cnccc12`, the residual activity falls from 89% to 41%.

Compared with `NCCNc1ncc(C(N)=O)c(Nc2cccc(C(F)(F)F)c2)n1`, `NC(=O)Nc1sc(-c2ccc(F)cc2)cc1C(N)=O` is higher in residual activity: 21% for the first, 42% for the second.

Going from `CC(C)(C)n1nc(Cc2cccc3ccccc23)c2c(N)ncnc21` to `O=c1cc(N2CCOCC2)oc2c1ccc1ccccc12`, the residual activity rises from 65% to 70%.

Compared with `O=C(O)/C=C/c1cc(Br)c(Br)c(Br)c1Br`, `O=C(c1ccccc1)c1ccc(N2CCOCC2)cc1O` is higher in residual activity: 13% for the first, 47% for the second.

First: O=C(Nc1nc2ccccc2n1CCN1CCOCC1)c1cccc([N+](=O)[O-])c1
Second: Nc1nc(Nc2ccc(S(N)(=O)=O)cc2)nn1C(=O)c1c(F)cccc1F
The residual activity of the first is higher: 58% for the first, 0% for the second.

Work on `CCCCc1c(-c2ccc(O)cc2)[nH]c2nccnc12` yielded a residual activity of 7%.
